Experimental data taken from the supplement of paper PMC4683952.
Counter-ions that a name gives are not always drawn. The whole screen tested about 1,200 compounds, of which about 50 (4%) showed activity. This is one part of a sample in which actives are shown more often than they occur. Unmarked numbers belong to inactive results. Cut-off read from the data, not from the text of the source: all actives reach 1.3 or more but so do some inactives.

test system: Lgr5 (MarsCy1-Lgr5-EGFP, U2OS); experiment: cell-surface Lgr5 expression (SCi1 fluorescence, background-subtracted) relative to WT DMSO (fold of DMSO control); higher = more Lgr5 at the plasma membrane, active = hit call of the paper; conditions: U2OS MarsCy1-Lgr5-EGFP stable; treatment time: overnight; 16 µM; library: Johns Hopkins Clinical Compound Library

Compound | cell-surface Lgr5 expression
NC(=O)N[C@@H](CCC(=O)O)C(=O)O [Carglumic acid (N-Carbamyl-L-Glutamic Acid)] | 1.08
NC(CCC(=O)O)C(=O)O (racemic) [DL-Glutamic acid monohydrate] | 0.692
C=CC(N)CCC(=O)O (stereo not drawn) [Vigabatrin] | 1.52 (active)
OCc1ccccc1O[C@@H]1O[C@H](CO)[C@@H](O)[C@H](O)[C@H]1O [Salicin] | 1.17
c1ccc(CN(CC2=NCCN2)c2ccccc2)cc1 [Antazoline phosphate salt] | 1.28
c1ccc(CN(CC2=NCCN2)c2ccccc2)cc1 [Antazoline] | 1.21
CC(C)COCC(CN(Cc1ccccc1)c1ccccc1)N1CCCC1 (stereo not drawn) [Bepridil] | 1.31 (active)
Nc1c(Br)cc(Br)cc1CN[C@H]1CC[C@H](O)CC1 [Ambroxol hydrochloride] | 1.54 (active)
O=C1OC(c2ccc(O)cc2)(c2ccc(O[C@@H]3O[C@H](C(=O)O)[C@@H](O)[C@H](O)[C@H]3O)cc2)c2ccccc21 (stereo partly drawn) [Phenolphthalein beta-D-glucuronide sodium salt] | 1
NCCC[C@H](N)C(=O)O [L-Ornithine] | 0.718
[K+].[OH-] [Potassium hydroxide] | 1.11
C=CCSCC1Nc2cc(Cl)c(S(N)(=O)=O)cc2S(=O)(=O)N1 (stereo not drawn) [Althiazide] | 1.27
CN1C(CCl)Nc2cc(Cl)c(S(N)(=O)=O)cc2S1(=O)=O (stereo not drawn) [Methyclothiazide] | 0.905
NS(=O)(=O)c1cc2c(cc1Cl)NC(C(Cl)Cl)NS2(=O)=O (stereo not drawn) [Trichlormethiazide] | 1.44 (active)
CNCC(O)c1ccc(OC(=O)C(C)(C)C)c(OC(=O)C(C)(C)C)c1 (stereo not drawn) [Dipivefrin HCl] | 1.42 (active)
CNC[C@H](O)c1cccc(O)c1 [L-Phenylephrine hydrochloride] | 0.598
CC(C)(C)NCC(O)c1ccc(O)c(CO)c1 (stereo not drawn) [Albuterol (Salbutamol)] | 1.22
CCC(C)C(C(=O)OCC[N+](C)(CC)CC)c1ccccc1 (stereo not drawn) [Valethamate bromide] | 1.1
CCN(CC)C(=S)S [Ditiocarb (Diethyldithiocarbamic acid sodium, thiocarb)] | 1.05
CCN(CC)Cc1cc(Nc2ccnc3cc(Cl)ccc23)ccc1O [Amodiaquin] | 1.47
CCN(CC)CCCC(C)Nc1ccnc2cc(Cl)ccc12 (stereo not drawn) [Chloroquine diphosphate salt] | 1.53

Compound | cell-surface Lgr5 expression
O=C(OCC(O)CO)c1ccccc1Nc1ccnc2cc(Cl)ccc12 (stereo not drawn) [Glafenine] | 1.63 (active)
CN(CCO)CC(O)Cn1cnc2c1c(=O)n(C)c(=O)n2C (stereo not drawn) [Xanthinol niacinate (Xanthinol Nicotinate)] | 1.05
O=Cc1cc(Br)cc(Br)c1O [3,5-Dibromosalicylaldehyde] | 1.17
CNCCCN1c2ccccc2CCc2ccccc21 [Desipramine] | 1
CNCCCC1c2ccccc2C=Cc2ccccc21 [Protriptyline] | 0.38
CNCCCC12CCC(c3ccccc31)c1ccccc12 [Maprotiline] | 1.32 (active)
COc1cc(C2Oc3cc([C@H]4Oc5cc(O)cc(O)c5C(=O)[C@@H]4O)ccc3OC2CO)ccc1O (stereo partly drawn) [Silibinin] | 1.08
COc1cc(C2Oc3cc([C@H]4Oc5cc(O)cc(O)c5C(=O)[C@@H]4O)ccc3OC2CO)ccc1O (stereo partly drawn) [Silibinin (Silybin)] | 1.23
Oc1c(Cl)cc(Cl)c2cccnc12 [Chloroxine (5,7-Dichloro-8-hydroxyquinoline)] | 0.97
Cc1c(N(C)C)c(=O)n(-c2ccccc2)n1C [Aminopyrine (4 Dimethylamino antipyrene)] | 0.932
Cc1c(N(C)C)c(=O)n(-c2ccccc2)n1C [Aminopyrine (4-Dimethylamino-antipyrine)] | 1.14
Cc1cc(OS(=O)(=O)O)c2ccccc2c1OS(=O)(=O)O [Menadiol disulfate disodium salt trihydrate] | 0.856
O=C(O)c1cc(S(=O)(=O)O)ccc1O [Sulfosalicylic acid (5-Sulfosalicylic acid dihydrate)] | 1.11
NC[C@H](O)c1ccc(O)c(O)c1 [Norepinephrine] | 1.26
CCC(NC(C)C)C(O)c1ccc(O)c(O)c1 (stereo not drawn) [Isoetharine mesylate] | 1.19
NC[C@H](O)c1ccc(O)c(O)c1 [Arterenol (Norepinephrine)] | 1.3 (active)
CNC[C@H](O)c1ccc(O)c(O)c1 [Epinephrine] | 1.57
Cc1ncc(CO)c(CN)c1O [Pyridoxamine dihydrochloride] | 0.999
Cc1ncc(CO)c(CN)c1O [Pyridoxamine, Dihydrochloride] | 1.02
CCCCc1nc(Cl)c(CO)n1Cc1ccc(-c2ccccc2-c2nnn[nH]2)cc1 [Losartan] | 0.915
C[C@@H]1[C@H](O)[C@@H](C)/C=C/C=C/C=C/C=C/C=C/C=C/C=C/[C@H](O[C@@H]2O[C@H](C)[C@@H](O)[C@H](N)[C@@H]2O)C[C@@H]2O[C@](O)(C[C@@H](O)C[C@@H](O)[C@H](O)CC[C@@H](O)C[C@@H](O)CC(=O)O[C@H]1C)C[C@H](O)[C@H]2C(=O)O [Amphotericin B] | 0.802

Compound | cell-surface Lgr5 expression
C[C@@H]1CCC[C@H](C)N1NC(=O)c1ccc(Cl)c(S(N)(=O)=O)c1 [Clopamide] | 1.3
CC(=O)O[C@]1(C(C)=O)CC[C@H]2[C@@H]3C=C(Cl)C4=CC(=O)[C@@H]5C[C@@H]5[C@]4(C)[C@H]3CC[C@@]21C [Cyproterone acetate] | 1.25
CC(=O)OCC(=O)[C@@]12OC(C)(C)O[C@@H]1C[C@H]1[C@@H]3CCC4=CC(=O)C=C[C@]4(C)[C@@]3(F)[C@@H](O)C[C@@]12C [Triamcinolone acetonide acetate] | 1.26
CC(=O)OCC(=O)[C@@]1(OC(C)=O)[C@@H](C)C[C@H]2[C@@H]3C[C@H](F)C4=CC(=O)C=C[C@]4(C)[C@@]3(F)[C@@H](O)C[C@@]21C [Diflorasone diacetate] | 1.67 (active)
CC(=O)O[C@]1(C(C)=O)CC[C@H]2[C@@H]3C[C@H](C)C4=CC(=O)C=C[C@]4(C)[C@@]3(F)[C@@H](O)C[C@@]21C [Fluorometholone acetate] | 1.31 (active)
CCCC(=O)O[C@]1(C(=O)CCl)[C@H](C)C[C@@H]2[C@@H]3CCC4=CC(=O)C=C[C@]4(C)[C@]3(F)C(=O)C[C@@]21C [Clobetasone butyrate] | 1
CCCC(=O)O[C@]1(C(=O)COC(C)=O)CC[C@H]2[C@@H]3C[C@H](F)C4=CC(=O)C=C[C@]4(C)[C@@]3(F)[C@@H](O)C[C@@]21C | 1.57 (active)
CC(=O)OCC(=O)[C@@]12OC(C)(C)O[C@@H]1C[C@H]1[C@@H]3C[C@H](F)C4=CC(=O)C=C[C@]4(C)[C@@]3(F)[C@@H](O)C[C@@]12C [Fluocinolone acetonide 21-acetate] | 1.6 (active)
CC(=O)O[C@]1(C(C)=O)CC[C@H]2[C@@H]3C[C@H](C)C4=CC(=O)CC[C@]4(C)[C@H]3CC[C@@]21C [Medroxyprogesterone acetate] | 1.2
COc1cccc2c1C(=O)c1c(O)c3c(c(O)c1C2=O)C[C@@](O)(C(=O)CO)C[C@@H]3O[C@H]1C[C@H](N)[C@@H](O)[C@H](C)O1 [Epirubicin] | 1.31
O=S(=O)([O-])[O-].[Cu+2] [Copper (II) sulfate] | 1.27
CCN1C(=CC=Cc2ccc3ccccc3[n+]2CC)C=Cc2ccccc21 [Quinaldine blue (Pinacyanol chloride)] | 1.53
CCCCNc1ccc(C(=O)OCCOCCOCCOCCOCCOCCOCCOCCOCCOC)cc1 [Benzonatate] | 1.08
O=C(O)c1ccc[n+]([O-])c1 [Oxiniacic acid (nicotinic acid n-oxide)] | 0.989
Cc1ccc(S(=O)(=O)NCl)cc1 [Chloramine-T hydrate] | 0.672
CCC(=O)Oc1ccc(/C(CC)=C(\CC)c2ccc(OC(=O)CC)cc2)cc1 [Diethylstilbestrol dipropionate] | 0.886
O=P(O)(O)OC1C(OP(=O)(O)O)C(OP(=O)(O)O)C(OP(=O)(O)O)C(OP(=O)(O)O)C1OP(=O)(O)O (stereo not drawn) [Phytic acid, dodecasodium salt hydrate] | 0.522
Br.N [Ammonium bromide] | 1.09
CC1CCC(NC(=O)N(CCCl)N=O)CC1 (stereo not drawn) [Semustine] | 1.06
C[C@@H]1C/C=C/C=C/C=C/C=C/[C@H](O[C@@H]2O[C@H](C)[C@@H](O)[C@H](N)[C@@H]2O)C[C@@H]2O[C@](O)(C[C@@H](O)C[C@H]3O[C@@H]3/C=C/C(=O)O1)C[C@H](O)[C@H]2C(=O)O [Natamycin (Pimaricin)] | 0.845
O=S(=O)([O-])[O-].O=S(=O)([O-])[O-].[Al+3].[Na+] [Aluminum sodium sulfate] | 0.71
